Gli-Sufu antag – antagonists of Gli-Sufu signaling | Sufu-KO-LIGHT fibroblasts, Gli luciferase reporter luminescence | inhibition, % at 5 µM | actives 0.74% (n = 340,000);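 active = inhibition above about 55%, limit read from the data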
LRH-1 inv ag – NR5A2 inverse agonism in reporter assay; O00482; inhibition, % at 3.6 µM; actives 0.13% (n = 360,000); HEK293T StAR-luciferase reporter, LRH-1 transfected, 24 h;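 active = inhibition above the mean inhibition of all tested compounds plus 3 SD, cut at about 73% in these data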
NR2F2 inh – blocks human COUP-TFII nuclear receptor | P24468 | HEK293T NGFI-A luciferase reporter, luminescence | inhibition, % at 8.6 µM | actives 0.7% (n = 370,000) | AID 686940;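 active = inhibition above a per-plate cutoff, mean inhibition of test wells between control levels plus 3 SD, cut at about 38% in these data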;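 also: cells cotransfected with COUP-TFII expression vector driving the NGFI-A reporter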
Target sequence (P24468 whole entry, looked up): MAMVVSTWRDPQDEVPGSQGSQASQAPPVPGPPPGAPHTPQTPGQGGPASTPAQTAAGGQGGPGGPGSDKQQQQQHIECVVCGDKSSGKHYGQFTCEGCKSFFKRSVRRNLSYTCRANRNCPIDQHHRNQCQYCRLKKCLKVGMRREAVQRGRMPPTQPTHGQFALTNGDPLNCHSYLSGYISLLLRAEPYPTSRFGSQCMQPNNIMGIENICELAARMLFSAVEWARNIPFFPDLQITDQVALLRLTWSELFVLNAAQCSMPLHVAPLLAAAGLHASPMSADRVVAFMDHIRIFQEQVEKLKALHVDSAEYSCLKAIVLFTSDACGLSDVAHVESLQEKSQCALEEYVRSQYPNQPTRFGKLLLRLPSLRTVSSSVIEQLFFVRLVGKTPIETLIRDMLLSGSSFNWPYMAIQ
SRC3 inh – human NCOA3 inhibition. Q9Y6Q9. HEK293 GAL4-SRC3 luciferase reporter, luminescence. inhibition, % at 3.6 µM. actives 0.17% (n = 360,000). AID 588352;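 active = inhibition above a per-campaign cutoff, the mean of all compounds plus 3 SD, cut at about 60% in these data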;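 also: higher means less SRC3-driven luciferase light from the GAL4 reporter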
SRC2 inh – human SRC2 (NCOA2) inhibition | HEK293 GAL4-SRC2 luciferase reporter, luminescence | inhibition, % at 9 µM | actives 0.17% (n = 370,000) | AID 651957;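 active = inhibition above the mean inhibition of all tested compounds plus 3 SD, set per campaign, cut at about 52% in these data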
NCOA1 inh – inhibitors of human steroid receptor coactivator 1 (SRC1) | Q15788 | HEK293 GAL4-SRC1 luciferase reporter, luminescence | inhibition, % at 3.6 µM | actives 0.12% (n = 360,000);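 active = inhibition above the campaign mean plus 3 SD, with each screening campaign given its own cutoff, cut at about 60% in these data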
VP16 Luc counter – VP16 inhibition counter-screen for COUP-TFII | inhibition, % at 8.5 µM | HEK293 Gal4-VP16 luciferase reporter, luminescence | actives 25% (n = 2,500) | shares compounds with NR2F2 inh; in the data active = inhibition above about 13%
COUP-TFII conf – confirmation of human COUP-TFII (NR2F2) inhibitors; inhibition, % at 8.5 µM; actives 45% (n = 2,500); shares compounds with NR2F2 inh; HEK293 NGFI-A luciferase reporter, luminescence;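 active = mean inhibition over three repeats above a set limit taken from the earlier primary screen, cut at about 38% in these data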
A number is an active result. In the library only some 1.3% were active in any assay of this set; here they are far more common.

COc1cccc(C(=O)N[C@@H](CC(C)C)C(=O)N2CCC[C@H]2C(=O)NCc2ccccc2)c1 was read as NR2F2 inh inactive and SRC2 inh inactive.
COc1ccc(NC(=O)C2Cc3c(-c4cccc(C(C)=O)c4)ccnc3O2)cc1OC (stereo unspecified) was read as LRH-1 inv ag inactive, NR2F2 inh 75, SRC3 inh inactive, SRC2 inh inactive, NCOA1 inh inactive, VP16 Luc counter inactive and COUP-TFII conf 49.
For Cc1cccc(NC(=S)NNc2ncc(C(F)(F)F)cc2Cl)c1 the results were Gli-Sufu antag inactive, LRH-1 inv ag inactive, NR2F2 inh inactive, SRC3 inh inactive, SRC2 inh inactive and NCOA1 inh inactive.
Cc1nn(C(C)(C)C)c(C)c1/C=N/OC(=O)Nc1ccc(Cl)cc1 was read as Gli-Sufu antag 92, LRH-1 inv ag 94, NR2F2 inh 99, SRC3 inh 93, SRC2 inh 91, NCOA1 inh 93, VP16 Luc counter 94 and COUP-TFII conf 107.
`Cc1nn(-c2ccccc2)c(C)c1/C=N\NC(=O)CSc1nc2ccccc2n1Cc1ccc(Cl)cc1` gave NR2F2 inh inactive and SRC2 inh inactive.
C#CCN(C[C@@H]1[C@@H](OC(=O)Nc2cccs2)[C@@H](OC(=O)Nc2cccs2)Cn2c(=O)ccc(=O)n21)S(=O)(=O)c1ccc(C)cc1 was read as LRH-1 inv ag inactive, NR2F2 inh 76, SRC3 inh inactive, SRC2 inh inactive, NCOA1 inh inactive, VP16 Luc counter 25 and COUP-TFII conf 43.
For CCOc1ccc(-c2nc(CSCC(=O)NC3CCN(Cc4ccccc4)CC3)c(C)o2)cc1 the results were LRH-1 inv ag inactive, NR2F2 inh inactive, SRC3 inh inactive, SRC2 inh inactive and NCOA1 inh inactive.
FC(F)(F)c1cnc(N2CCCN(C(=S)Nc3ccccc3)CC2)c(Cl)c1 was read as Gli-Sufu antag inactive, LRH-1 inv ag inactive, NR2F2 inh 39, SRC3 inh inactive, SRC2 inh inactive, NCOA1 inh inactive, VP16 Luc counter inactive and COUP-TFII conf inactive.
`COC(=O)C1=C(C)N(C)C(=NCc2cc(OC)c(OC)c(OC)c2)NC1c1ccc(Cl)cc1` (stereo unspecified) gave NR2F2 inh inactive and SRC2 inh inactive.
For O=C(Nc1cccc(C(F)(F)F)c1)c1cccc2c(-c3cccnc3)coc12 the results were LRH-1 inv ag inactive, SRC3 inh inactive and NCOA1 inh inactive.
`COc1ccc(NC(=O)C2Cc3c(-c4ccc(Cl)cc4)ccnc3O2)cc1OC` (stereo unspecified) gave LRH-1 inv ag inactive, NR2F2 inh 64, SRC3 inh inactive, SRC2 inh inactive, NCOA1 inh inactive, VP16 Luc counter inactive and COUP-TFII conf 54.
`CCCCOc1ccc(C(=O)n2ccc3ccc(-c4ccc5ccn(Cc6cccc(C(=O)OC)c6)c5c4)cc32)cc1` gave NR2F2 inh inactive and SRC2 inh inactive.
Screening CC(C)C[C@@H](CO)N1Cc2nnn(Cc3ccccc3)c2-c2ccccc2S1(=O)=O returned NR2F2 inh inactive and SRC2 inh inactive.
`CCCc1c(Cc2cccc(F)c2)ncn1CCc1ccccc1OC` gave NR2F2 inh inactive and SRC2 inh inactive.
CC(=O)CC[C@H]1CC[C@]2(CCCN(S(C)(=O)=O)C2)O1 was read as NR2F2 inh inactive and SRC2 inh inactive.
CS(=O)(=O)N(CC(=O)N1CCCCCC1)c1ccc(Cl)cc1 was read as Gli-Sufu antag inactive, LRH-1 inv ag inactive, NR2F2 inh inactive, SRC3 inh inactive, SRC2 inh inactive and NCOA1 inh inactive.
`COc1cc(SC)ccc1C(=O)Nc1nc2ccccc2[nH]1` gave Gli-Sufu antag 93.2, LRH-1 inv ag 93.3, NR2F2 inh 99.5, SRC3 inh 92.2, SRC2 inh 94.6, NCOA1 inh 93.5, VP16 Luc counter 96.3 and COUP-TFII conf 108.5.
Screening CCc1c(C)nc2ccc(Br)cc2c1SCCC#N returned Gli-Sufu antag inactive, LRH-1 inv ag inactive, NR2F2 inh 38, SRC3 inh 64, SRC2 inh inactive, NCOA1 inh 65, VP16 Luc counter inactive and COUP-TFII conf inactive.
Screening COc1ccc(C(=O)Nc2ccc(N3CCOCC3)cc2)cc1S(=O)(=O)N1CCOCC1 returned Gli-Sufu antag inactive, LRH-1 inv ag inactive, NR2F2 inh inactive, SRC3 inh inactive, SRC2 inh inactive and NCOA1 inh inactive.
For Cc1ccc(-n2c(C)c([N+](=O)[O-])c3ccc(O)c(CN(C)C)c32)cc1 the results were Gli-Sufu antag inactive, LRH-1 inv ag inactive, NR2F2 inh 43, SRC3 inh inactive, SRC2 inh inactive, NCOA1 inh inactive, VP16 Luc counter 14 and COUP-TFII conf inactive.
CCc1c(Cc2cccc(F)c2)ncn1CCc1ccccc1OC was read as NR2F2 inh inactive and SRC2 inh inactive.
For O=C(CSc1ncccc1C(=O)O)Nc1ccc2c(c1)OCCO2 the results were Gli-Sufu antag inactive, LRH-1 inv ag inactive, NR2F2 inh 55, SRC3 inh inactive, SRC2 inh inactive, NCOA1 inh inactive, VP16 Luc counter inactive and COUP-TFII conf inactive.
Screening COc1cc(/C=N/n2c(-c3cc(-c4ccccc4)n[nH]3)n[nH]c2=S)ccc1OCc1ccccc1 returned NR2F2 inh inactive and SRC2 inh inactive.
Screening C=CCOC(=O)N[C@H](c1cccc(OC)c1)[C@H](C)/C=C/CC(=O)OC returned NR2F2 inh inactive and SRC2 inh inactive.
For Cc1ccc(-n2c(SCC(=O)c3ccccc3Br)nnc2-c2ccncc2)cc1 the results were NR2F2 inh inactive and SRC2 inh inactive.
`CC(C)(O)C#Cc1ccc(C(=O)N2CCN(c3ccc([N+](=O)[O-])cc3)CC2)cc1` gave Gli-Sufu antag inactive, LRH-1 inv ag inactive, NR2F2 inh 38.5, SRC3 inh inactive, SRC2 inh inactive, NCOA1 inh inactive, VP16 Luc counter inactive and COUP-TFII conf inactive.
For N#CCC[C@@H]1CC[C@]2(CCCN(S(=O)(=O)C3CCCCC3)C2)O1 the results were NR2F2 inh inactive and SRC2 inh inactive.
CC(=O)N(/N=C1\Sc2ccccc2C1=O)c1ccc(C)cc1C was read as Gli-Sufu antag inactive, LRH-1 inv ag inactive, NR2F2 inh 64, SRC3 inh 64, SRC2 inh inactive, NCOA1 inh inactive, VP16 Luc counter 24 and COUP-TFII conf 76.
For CCOC(=O)C1(Cc2ccccc2)CCN(Cc2ccnc3ccccc23)CC1 the results were NR2F2 inh 47, SRC2 inh inactive, VP16 Luc counter inactive and COUP-TFII conf 39.
`O=S1(=O)C=CCN1Cc1cn(Cc2ccc(F)cc2)nn1` gave NR2F2 inh inactive and SRC2 inh inactive.

Source: PubChem BioAssay
